Measurements from ChEMBL document CHEMBL3988442, “University of Dundee, Small-Polar-MMV Screening Library” (2021).
Among all 48,000 compounds or so, about 13,000 (27%) showed an effect of 50% or more. The list shows a part of the results.

Tested on: Wolbachia pipientis
Assay: Anti-Wolbachia Cell-Based Screen
Assay type: functional
Parameters: scale not given: in the data most compounds retested in dose-response had high values
Settings: 5 µM

| SMILES | Percent Effect [%] |
| --- | --- |
| O=C1NCCO[C@H]2CN(C(=O)c3cccs3)CC[C@@H]12 | -55.85 |
| CC(C)N1CCc2c(CNC(=O)c3nccn3C)cncc2C1.Cl.Cl.Cl | 1.546 |
| COCCC1(CNC(=O)NC2CCCN(C)C2)CC1 (stereo unspecified) | -18.26 |
| c1ccc(-c2noc(CN3CCC(c4ccn[nH]4)CC3)n2)cc1 | 3.848 |
| Cc1cccc(N2CCN(C(=O)Nc3cnn(CC(N)=O)c3)CC2)c1 | -8.219 |
| CCCNC(=O)CN1CCOC(CC)C1 (stereo unspecified) | -15.19 |
| O=S(=O)(NCCn1ccc(-c2ccccn2)n1)C1CCCCC1 | 96.49 |
| Cn1cc(CN2CC3(CCN(Cc4ccsc4)C3)C2)cn1 | -4.449 |
| CC(c1ccco1)N(C)C(=O)NCCOc1ccc(C#N)cc1 (stereo unspecified) | 99.5 |
| Cn1nc2c(cc1=O)CN(CC(=O)NC1CCCCNC1=O)CC2 (stereo unspecified) | 4.736 |
| Cc1nccn1CCCn1cncc1-c1ccc2c(c1)CC(C)N2C.Cl (stereo unspecified) | 92.09 |
| COc1ccc(CN(Cc2cncn2C)CC2CCCO2)c(OC)c1.O=C(O)CC(O)(CC(=O)O)C(=O)O (stereo unspecified) | -9.808 |
| CC(C)c1nc2n(n1)CC(NCc1nnc(C(C)C)o1)CC2 (stereo unspecified) | 2.327 |
| Cc1ccc(C2CCCN2S(=O)(=O)N(C)Cc2cnn(C)c2)o1 (stereo unspecified) | 13.71 |
| Cc1nn(CC(C)C)c(N(C)C)c1CNCc1ccc(CO)c(F)c1 | 108.6 |
| Cc1cc(CN2C[C@H](OCC3CCOCC3)[C@H]3COC[C@H]32)oc1C.O=C(O)C(F)(F)F | 99 |
| CN(C)S(=O)(=O)N1C[C@H]2CCC[C@@]2(COCc2ccccn2)C1.O=C(O)C(F)(F)F | 5.963 |
| Cc1ccccc1C(CNc1ncnc2c1CCNC2)N(C)C (stereo unspecified) | 84.04 |
| CNC(=O)[C@@]12CCO[C@@H]1CCN(S(=O)(=O)c1ccc(C)cc1)C2 | 8.759 |
| Cc1ccccc1CN(Cc1ccccn1)C(=O)CN(C)C(C)C | -1.429 |
| CNc1cc(C2CCCN2Cc2ccccc2C(=O)O)ccn1 (stereo unspecified) | -9.621 |

| SMILES | Percent Effect [%] |
| --- | --- |
| CC1CC2(CCN(C(=O)c3c[nH]cn3)CC2)c2ccccc21 (stereo unspecified) | 62.95 |
| CCc1nnc(CN(C)c2nc(C3CCCC3)nc3c2cnn3C)o1 | -12.86 |
| Cc1ccc(-c2cc(-c3nc(CN4CCN(C)CC4)no3)[nH]n2)s1 | -11.14 |
| CCn1c(=O)n(Cc2nc(C3CC3)no2)c2ccccc21 | -1.691 |
| Cc1cc(-c2ccc(=O)n(CCNC(=O)C3CCC3)n2)c(C)o1 | 82.02 |
| CC(C)(C)c1ccc(C2(C(=O)NCCCS(C)(=O)=O)CC2)cc1 | -6.927 |
| Cc1ccsc1CNC(=O)Nc1ccn(CCN2CCOCC2)n1 | -52.79 |
| CN1CCN(Cc2cn3c(n2)CN(C(=O)c2ccco2)CC3)CC1 | -12.05 |
| Cc1cnccc1N1CCCN(Cc2ccc(-c3cc[nH]n3)o2)CC1 | 39.38 |
| CC(=O)N1CCCC1c1cccc(Cc2ccccc2F)n1 (stereo unspecified) | 1.098 |
| Nc1ncc(-c2ccc(F)cc2)c(C2CCCNC2)n1 (stereo unspecified) | 107.7 |
| CC(C)N(Cc1cccc(Cl)c1)Cc1nnsc1Cl | 2.005 |
| COc1ccc(S(=O)(=O)Cc2cc(C)on2)cc1 | 3.84 |
| CN(Cc1ccco1)C(=O)c1ccc(=O)n(C)c1 | 12.27 |
| Cc1nc(NC(=O)c2cccnc2N2CCOCC2)sc1C | -47.07 |
| O=C(c1cnco1)N1C[C@@H]2CC[C@H](Oc3ccccc3F)[C@@H]2C1 | -11.33 |
| Cc1cncc(CN2CC[C@@](O)(CNC(=O)c3c[nH]cn3)[C@H](O)C2)c1 | 108.4 |
| COc1ccccc1N1CC(NC(=O)Cn2cc(C(C)C)nn2)CC1=O (stereo unspecified) | 82.88 |
| COC(=O)C(NC(=O)CCc1ccco1)c1cc(F)ccc1F (stereo unspecified) | 117.5 |
| O=C(CSCc1ccncc1)NCC1CCN(C2CC2)C1 (stereo unspecified) | 13.02 |
| O=C(c1noc2c1CCCC2)N1CCCC(c2nccs2)C1 (stereo unspecified) | 6.202 |

| SMILES | Percent Effect [%] |
| --- | --- |
| COc1ccc(CNC2CCC(O)CC2)cc1OCCCC#N (stereo unspecified) | 107.9 |
| COc1ccc(F)c(-c2cc(O)nc(N)n2)c1 | -16.24 |
| COc1ccccc1CNC(=O)C(C)N1CC(n2cc(C)cn2)C1 (stereo unspecified) | -24.87 |
| CS(=O)(=O)N1CCCC12CCN(Cc1ccoc1)CC2 | 99.65 |
| COc1c(C(=O)N2CCC(CSc3ccccc3)C2)c(C)nn1C (stereo unspecified) | 13.6 |
| COC1COC2(CCN(Cc3ccco3)CC2)C1 (stereo unspecified) | -9.93 |
| COc1ccc(Cl)cc1C(=O)NCC1CCN(C(=O)c2ccoc2)CC1 | -13.86 |
| COCC1CN(C(=O)Nc2cc(-n3cccc3)ccc2F)CCO1 (stereo unspecified) | 0.4358 |
| CC1COCCN1Cc1nc(-c2cccc(C(F)(F)F)c2)no1 (stereo unspecified) | 102.5 |
| CCCC(NC(=O)c1cc(C)ccc1C)c1nnn[nH]1 (stereo unspecified) | -4.44 |
| O=C(O)C(F)(F)F.O=C([C@H]1CN(CCc2ccccc2)C[C@H]2OCC[C@@H]12)N1CCCO1 | -7.584 |
| O=C(NCc1nnc2n1CCC2)N(Cc1ccc(F)cc1)C1CC1 | -6.428 |
| N#Cc1cc(N2CCC(CS(N)(=O)=O)CC2)c2ccccc2n1 | 3.151 |
| Cn1cccc1C(=O)N1CCCn2nc(CCC(=O)NC3CC3)cc2C1 | 139.6 |
| O=C(CCc1ccc(Br)cc1F)NS(=O)(=O)c1ccc2c(c1)OCCO2 | -3.282 |
| CN1C(=O)[C@H]2CC[C@@H]1CN(Cc1cccc(OCc3ccccn3)c1)C2 | -0.7428 |
| CCOc1cccc(CNC(=O)NC2CC=CC2)c1OC(F)F | 3.017 |
| Cc1nc(C2CCCN2C(=O)CCn2cncn2)no1 (stereo unspecified) | 102.5 |
| COc1c(CNCc2ccccc2Cn2cccn2)c(C)nn1C | 10.98 |
